Holding throughout (assay): protein binding microarray; high values mean tight binding
What all share (details): dsDNA, one strand shown

The target of test [1] is RELARELA (p65 homodimer) (Homo sapiens, UniProt Q04206 1-307).
The target of test [2] is p50p50 homodimer (Homo sapiens, UniProt P19838 7-356).
Test [3] deals with T1, p52p52 homodimer (Homo sapiens, UniProt Q00653 4-332).
T1 sequence: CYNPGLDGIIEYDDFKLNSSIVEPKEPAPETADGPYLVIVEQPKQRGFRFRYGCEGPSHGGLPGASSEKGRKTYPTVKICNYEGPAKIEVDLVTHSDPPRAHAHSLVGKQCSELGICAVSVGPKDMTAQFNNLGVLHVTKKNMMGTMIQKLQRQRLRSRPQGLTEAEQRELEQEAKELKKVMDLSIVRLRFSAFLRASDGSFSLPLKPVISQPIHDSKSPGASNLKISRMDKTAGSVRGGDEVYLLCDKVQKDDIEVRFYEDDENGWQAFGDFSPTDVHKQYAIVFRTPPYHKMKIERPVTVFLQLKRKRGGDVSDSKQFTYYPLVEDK

The target in test [4] is RELA (p65) subunit of heterodimer;p50 subunit (Homo sapiens;Homo sapiens, UniProt Q04206;P19838 1-307;7-356).
For test [5], the target named is RELA (p65) subunit of heterodimer;p52 subunit (Homo sapiens;Homo sapiens, UniProt Q04206;Q00653 1-307;4-332).
The target of test [6] is RELB subunit;p50 subunit (Homo sapiens;Homo sapiens, UniProt Q01201;P19838 120-401;7-356).
Test [7] deals with T2, RELB subunit;p52 subunit (Homo sapiens;Homo sapiens, UniProt Q01201;Q00653 120-401;4-332).
T2 sequence 1: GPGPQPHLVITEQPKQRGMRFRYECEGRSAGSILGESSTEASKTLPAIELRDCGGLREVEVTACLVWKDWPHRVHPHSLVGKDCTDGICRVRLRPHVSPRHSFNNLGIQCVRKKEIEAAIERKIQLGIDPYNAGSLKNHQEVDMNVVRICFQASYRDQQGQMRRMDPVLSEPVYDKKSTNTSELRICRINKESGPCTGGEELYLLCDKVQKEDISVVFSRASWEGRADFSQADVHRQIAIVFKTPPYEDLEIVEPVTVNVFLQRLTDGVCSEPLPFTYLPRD
T2 sequence 2: T1 sequence

For test [8], the target named is C-Rel subunit;p50 subunit (Homo sapiens;Homo sapiens, UniProt Q04864;P19838 1-285;7-356).
In test [9] the target is T3, C-Rel subunit;p52 subunit (Homo sapiens;Homo sapiens, UniProt Q04864;Q00653 1-285;4-332).
T3 sequence 1: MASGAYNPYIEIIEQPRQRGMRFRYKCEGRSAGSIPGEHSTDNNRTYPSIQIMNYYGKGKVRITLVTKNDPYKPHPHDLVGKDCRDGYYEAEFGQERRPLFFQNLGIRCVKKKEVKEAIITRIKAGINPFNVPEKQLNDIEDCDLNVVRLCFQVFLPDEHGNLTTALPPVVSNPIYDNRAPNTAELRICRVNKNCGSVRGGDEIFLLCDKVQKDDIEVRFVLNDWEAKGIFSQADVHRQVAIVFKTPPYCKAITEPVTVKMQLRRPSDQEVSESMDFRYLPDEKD
T3 sequence 2: T1 sequence

RELARELA (p65 homodimer), sequence (Q04206 1-307): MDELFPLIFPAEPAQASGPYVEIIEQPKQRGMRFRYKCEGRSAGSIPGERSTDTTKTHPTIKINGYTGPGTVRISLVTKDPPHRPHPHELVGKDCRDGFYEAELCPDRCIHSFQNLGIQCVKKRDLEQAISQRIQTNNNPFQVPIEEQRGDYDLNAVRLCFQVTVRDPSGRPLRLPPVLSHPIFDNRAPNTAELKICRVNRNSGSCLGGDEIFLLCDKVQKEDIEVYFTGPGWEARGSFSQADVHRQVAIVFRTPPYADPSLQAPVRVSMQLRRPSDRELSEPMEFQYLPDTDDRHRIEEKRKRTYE
RELA (p65) subunit of heterodimer;p50 subunit, sequence (Q04206 1-307, chain 1 of 2): as the sequence (Q04206 1-307) above
RELA (p65) subunit of heterodimer;p50 subunit, sequence (P19838 7-356, chain 2 of 2): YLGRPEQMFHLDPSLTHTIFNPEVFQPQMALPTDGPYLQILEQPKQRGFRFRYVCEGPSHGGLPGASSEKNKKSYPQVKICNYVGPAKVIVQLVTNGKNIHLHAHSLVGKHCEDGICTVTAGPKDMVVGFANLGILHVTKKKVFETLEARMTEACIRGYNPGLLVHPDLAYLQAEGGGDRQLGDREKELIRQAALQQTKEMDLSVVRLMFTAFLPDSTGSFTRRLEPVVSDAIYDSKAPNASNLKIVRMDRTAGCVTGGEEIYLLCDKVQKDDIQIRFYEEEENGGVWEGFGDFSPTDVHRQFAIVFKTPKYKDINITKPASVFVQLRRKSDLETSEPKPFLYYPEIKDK
p50p50 homodimer, sequence (P19838 7-356): as the sequence (P19838 7-356, chain 2 of 2) above

Consider GAGTTGCCCCC, for which the binding signal in [1] was 0.487 z-score; in test [2], 1.04 z-score; in test [3], 0.557 z-score; in test [4], 1.06 z-score; in [5] it was 0.811 z-score; in [6], 0.918 z-score. For the same sequence, the results for the binding signal in [7], in test [8] and in test [9] were 0.947 z-score, 1.16 z-score and 0.676 z-score, respectively.

For the sequence CGAATTCTCCT, the binding signal in test [1] is -0.00416 z-score; in [2], -1.08 z-score; in test [3], -0.594 z-score; in [4], -0.48 z-score; in [5], -0.707 z-score; in [6], -0.948 z-score. Also, the binding signal in test [7] was -0.835 z-score; in [8] it was -0.873 z-score; in test [9], -0.63 z-score.

For the sequence AAGTGATTCCT, the binding signal in test [1] was -0.0511 z-score; in test [2], -0.869 z-score; in test [3], -0.482 z-score; in [4] it was -0.602 z-score; in test [5], -0.719 z-score; in [6] it was -0.843 z-score. In addition, the figures for the binding signal in test [7], in test [8] and in test [9] were -0.976 z-score, -0.572 z-score and -0.598 z-score, respectively.

AAGGACTCCCC: the binding signal was determined as 0.78 z-score in [1]; 0.758 z-score in [2]; 0.493 z-score in test [3]; 0.844 z-score in test [4]; 0.665 z-score in test [5]; 0.692 z-score in test [6]. The binding signal was found to be 0.442 z-score in [7], 0.76 z-score in test [8] and 0.388 z-score in [9].

Consider CGAAGCTTCCC, for which the binding signal is 0.142 z-score in test [1]; -0.668 z-score in test [2]; -0.466 z-score in [3]; -0.322 z-score in test [4]; -0.568 z-score in test [5]; -0.617 z-score in [6]. Further, the results for the binding signal in test [7], in [8] and in test [9] were -0.463 z-score, -0.253 z-score and -0.652 z-score, respectively.

As to CAGAATCTCCC, the binding signal in [1] was 0.546 z-score; in test [2] it was 0.713 z-score; in [3], -0.063 z-score; in [4], 0.636 z-score; in test [5] it was 0.291 z-score; in test [6], 0.641 z-score. The figures for the binding signal in test [7], in test [8] and in test [9] were 0.396 z-score, 0.223 z-score and 0.378 z-score, respectively.

For the sequence AAAATAACCCC, the binding signal in test [1] was found to be 0.617 z-score; in test [2] it was 1.07 z-score; in [3], 1.26 z-score; in test [4], 1.03 z-score; in test [5], 1.24 z-score; in test [6] it was 0.895 z-score. Also, the values for the binding signal in test [7], in test [8] and in [9] were 1.14 z-score, 0.682 z-score and 1.16 z-score, respectively.

For the sequence AGAGGCGTCCC, the binding signal in test [1] was -0.0545 z-score; in test [2], -0.0189 z-score; in test [3] it was 0.07 z-score; in test [4], -0.193 z-score; in test [5], -0.01 z-score; in test [6], 0.139 z-score. Moreover, the binding signal in [7] is 0.267 z-score; in test [8] it was -0.234 z-score; in test [9], -0.17 z-score.

CGGATCTTCCT: the binding signal in [1] is 0.45 z-score; in test [2], -1.67 z-score; in test [3], -0.691 z-score; in test [4], -0.69 z-score; in [5] it was -0.836 z-score; in test [6] it was -1.21 z-score. For the same sequence, the binding signal in test [7] was -0.889 z-score; in [8], -0.859 z-score; in [9], -0.666 z-score.

Take CAAATAGCCCC: the binding signal in test [1] worked out at 0.081 z-score; in test [2], 0.839 z-score; in test [3] it was 0.425 z-score; in [4], 0.413 z-score; in test [5], 0.823 z-score; in test [6] it was 0.524 z-score. Also, the binding signal in test [7] worked out at 0.621 z-score; in [8], 0.331 z-score; in [9], 0.543 z-score.

On to GAGAGCCCCCC, for which the binding signal in [1] is -1.07 z-score; in test [2], 1.13 z-score; in test [3], 0.398 z-score; in test [4] it was 0.853 z-score; in [5], 0.722 z-score; in test [6] it was 0.759 z-score. Further, the binding signal is 0.733 z-score in test [7], 0.773 z-score in [8] and 0.389 z-score in test [9].

For the sequence GAAAATCTCCC, the binding signal in test [1] turned out to be 1.06 z-score; in [2], 0.914 z-score; in test [3], 0.592 z-score; in [4] it was 0.875 z-score; in test [5], 0.8 z-score; in test [6], 1.08 z-score. The binding signal in test [7] turned out to be 0.63 z-score; in test [8] it was 0.573 z-score; in [9], 0.538 z-score.

For the sequence GAGGGAGCCCT, the binding signal was -0.902 z-score in [1]; -0.904 z-score in test [2]; -0.464 z-score in [3]; -0.859 z-score in test [4]; -0.736 z-score in [5]; -0.793 z-score in test [6]. The binding signal in test [7] is -0.682 z-score; in test [8], -1.28 z-score; in test [9], -0.682 z-score.

As for GGGGTCGCCCC, the binding signal was found to be 0.508 z-score in [1]; 0.472 z-score in test [2]; 2.74 z-score in test [3]; 1.36 z-score in test [4]; 2.18 z-score in test [5]; 1.44 z-score in test [6]. Further, the binding signal in [7] was determined as 1.61 z-score; in test [8], 0.866 z-score; in test [9] it was 1.5 z-score.

As for GAGTATTTCCC, the binding signal in test [1] turned out to be 2.24 z-score; in test [2] it was 0.925 z-score; in test [3] it was 1.05 z-score; in test [4] it was 1.27 z-score; in test [5], 1.1 z-score; in [6], 0.527 z-score. For the same sequence, the binding signal in test [7] was 0.505 z-score; in test [8], 1.24 z-score; in test [9] it was 1.14 z-score.
